Active and inactive are the calls of the source. The calls were made as follows: active = hit-call score of the fitted dose curve at least 0.9, where 1 is the maximum; inactive = score below 0.9.
Assay: IUF_NPC4_neurite_length_120hr: Leibniz Research Institute for Environmental Medicine (IUF) 120-hour Neuronal Morphology Assay for Neurite Length (NPC4) (AID 2284302)
Experimental: IUF_NPC2-5 is a cell-based, multiplexed assay that uses hNPC, a human primary neural progenitor cells, with measurements taken at 72 or 120 hours after chemical dosing in a 96-well plate. Human neural progenitor cells (hNPC) are generated from human fetal brain cortex at gestational week (GW) 16-19. In the neural progenitor cell migration and differentiation assay (NPC2-5), hNPCs grown as spheres are plated on an extracellular matrix and migrate and differentiate out of the sphere core. The processes radial glia migration, neuronal and oligodendrocyte migration as well as neuronal differentiation, neuronal morphology and oligodendrocyte differentiation are studied using automated phase contrast imaging and automated fluorescence imaging in combination with high content image analysis. In parallel, the cell viability is assessed using an alamar blue viability assay and the cytotoxicity using a lactate dehydrogenase dependent membrane integrity assay.IUF_NPC4_neurite_length_120hr is one of 12 assay components measured from the IUF_NPC2-5 assay. The neurite length at 120 hr is the mean length in um of all neurons (see IUF_NPC3_neuronal_differentiation_120hr) that are identified by the skeletonization algorithm in Omnisphero.Data from the IUF_NPC4_neurite_length_120hr component was analyzed at the endpoint IUF_NPC4_neurite_length_120hr in the positive analysis fitting direction relative to DMSO as the negative control and baseline of activity. Using a type of differentiation reporter, gain or loss-of-signal activity can be used to understand developmental effects.
Culture protocol: After the cell expansion period the cells are cultured for up to four weeks in which they are passaged every week as described in 3.6. Between one to three days after passaging spheres at a size of 0.3 mm are picked for the test method. For the assessment of neural progenitor cell migration and differentiation, the spheres are plated on poly-D-lysine/laminin coated 96-well flat bottom plates in differentiation medium (N2) to initiate migration and differentiation. Thereby one 0.3 mm big sphere is plated in the middle of a well. The differentiation medium consists of DMEM and Ham's F12 at a ratio of 3 to 1 supplemented with 1% N2 and 1% penicillin and streptomycin. Within 5 days NPCs radially migrate out of the sphere core and differentiate into radial glia cells (nestin positive), neurons (TUBB3 positive), oligodendrocytes (O4 positive) and astrocytes (GFAP positive). Cultivation during the test method is performed at 37C and 5% CO2 at a ph of 7.2-7.6.Exposure: 0.3 mm big hNPC are plated in the already prepared test conditions. Exposure starts at day 0 of differentiation and is continued over five days of differentiation until the experiment is terminated. Cells are fed with fresh medium at day 3 of differentiation. Therefore, half of the test condition solution (e.g. solvent control or compound dilution) is replaced by freshly prepared test condition solution.Test Method: Migration distance and cytotoxicity is determined after 72 hours based on brightfield images of each well. The assay is terminated by the assessment of cell viability and cytotoxicity as well as cell fixation after 120 h. Immunocytochemistry is performed for Hoechst positive nuclei, TUBB3 positive neurons and O4 positive oligodendrocytes. On the ICC images, migration after 120 hours, neuronal and oligodendrocyte number, neuronal morphology and neuron/oligodendrocyte specific migration is assessed. immunocytochemical staining (ICC) generates an image for each sphere. The plates are scanned using an automated high content imaging device and all nuclei and their positions are determined automatically based on their intensity and size. Images are imported to the Omnisphero software to run the image analysis that measures the following endpoints. The method is set up for 8 test conditions including 7 compound concentrations and one SC. […]

Row | SMILES | AC50 | outcome
1 | CN(C)CCCn1cc(C2=C(c3c[nH]c4ccccc34)C(=O)NC2=O)c2ccccc21 | 4.06 µM (active) | 
2 | F |  | inactive
3 | CC(C)O |  | inactive
4 | CCc1ccccc1 |  | inactive
5 | CC(=O)N[C@@H](CC(=O)O)C(=O)O |  | inactive
6 | CCCCCC=C(C)C(CC)CCO (stereo unspecified) |  | inactive
7 | CCCCOCCOP(=O)(O)OCCOCCCC |  | inactive
8 | CC(=O)OC/N=[N+](\C)[O-] |  | inactive
9 | O=C1CC2(CCCC2)CC(=O)N1CCCCN1CCN(c2ncccn2)CC1 |  | inactive
10 | Cc1[nH]n(C)c(=O)c1C(=O)c1ccc(C(F)(F)F)cc1S(C)(=O)=O |  | inactive
11 | C[C@@H]1CCO[C@H]2Cn3cc(C(=O)NCc4ccc(F)cc4F)c(=O)c(O)c3C(=O)N12 |  | inactive
12 | CC(CNC(=S)[S-])NC(=S)[S-].[Zn+2] (stereo unspecified) | 50 µM (active) | 
13 | CCCCCC(C)(CC)C(=O)NC (stereo unspecified) |  | inactive
14 | C[C@@H]1CC[C@@H](C(C)(C)O)[C@H](O)C1 |  | inactive
15 | BrC1CC(Br)CC(Br)CC(Br)CC(Br)CC(Br)C1 (stereo unspecified) | 1.04 µM (active) | 
16 | CC(C)c1nn(C(=O)NC(C)(C)C)c(=O)n1N |  | inactive

Reference: PubChem BioAssay (EPA / NIEHS)
